Test results reported in PubChem BioAssay.
Where “and” joins values, the source holds several entries; their conditions need not be identical. Identical values can stand only once. The source holds several records for some structures; these can differ, active in one and inactive in another. Calls of active or inactive are those of the source. Unless noted, no rule for the calls is given here.

Experiments:
[1] = liver-stage malaria parasite growth inhibition, primary screen, cell-based, HepG2, luciferase luminescence, HepG2 viability (AID 624349; in the data active = parasite load remaining mostly below about 12%, no sharp cut-off; inactive = mostly above about 10%;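 also: 100% = mean of DMSO negative control wells on the same plate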); details: P. berghei liver stage in HepG2, luciferase luminescence, concentration not given here; parasite load remaining: stronger effect = lower value; viability: measured here: HepG2 viability without parasites
[2] = test system: Hepatitis C virus NS3 helicase; test: HCV NS3 helicase inhibitors, primary screen, biochemical, fluorescence polarization, LOPAC1280 library (AID 687035; in the data active = inhibition above about 37%); details: Purified HCV NS3 helicase, Cy5-dT15 ssDNA binding fluorescence polarization; stronger effect = higher value; concentration not given here
[3] = Cy5 fluorescence quenching or enhancement artefacts, artefact control for HCV NS3 helicase inhibitor project, biochemical, LOPAC1280 (AID 687037); details: Cy5-DNA-NS3h complex fluorescence interference counterscreen
[4] = stimulators of nuclear beta-catenin in C2C12, primary screen, imaging, WNT3A-conditioned medium, mouse C2C12, NPC library (AID 1117326; in the data active = nuclear beta-catenin stimulation mostly above about 4.2%, no sharp cut-off; inactive = mostly below about 10%); details: stronger effect = higher value
[5] = Cy5 fluorescence interference with SSB-bound oligo, artefact control for HCV NS3 helicase inhibitor project, biochemical, NIH Clinical Collection, E. coli SSB (AID 743268)
[6] = test system: Hepatitis C virus NS3 helicase; test: HCV NS3 helicase inhibitors, primary screen, biochemical, fluorescence polarization, NIH Clinical Collection (AID 743270); details: NS3 helicase binding to Cy5-dT15 DNA, stronger effect = higher value, concentration not given here
[7] = molecular target: Single-stranded DNA-binding protein (Escherichia coli (strain K12)) (UniProt P0AGE0); test: E. coli SSB displacement from DNA, counter-screen for HCV NS3 helicase inhibitor project, biochemical, fluorescence polarization, NIH Clinical Collection (AID 743271; in the data active = inhibition above about 28%); details: stronger effect = higher value, concentration not given here
[8] = fluorescence interference in NS3h assay format, artefact control for HCV NS3 helicase inhibitor project, biochemical, NIH Clinical Collection (AID 743272); details: fluorescence interference counterscreen, stronger effect = lower value;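 also: HCV NS3 helicase with a Cy5 labelled single stranded DNA probe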
[9] = test system: Neuropilin-2 / VEGF-C interaction (human); test: inhibitors of NRP2–VEGF-C binding, biochemical, microplate binding format, z-score (AID 743281); details: microplate NRP2/VEGF-C binding assay; stronger effect = lower value

| SMILES | parasite load remaining [1] | viability [1] | inhibition [2] | fluorescence ratio (interference) [3] | nuclear beta-catenin stimulation ([4]; at 10 µM) | nuclear beta-catenin stimulation ([4]; stimulation, at 2 µM) [%] | fluorescence ratio [5] | inhibition [6] | inhibition [7] | fluorescence ratio [8] | z-score [9] |
| --- | --- | --- | --- | --- | --- | --- | --- | --- | --- | --- | --- |
| Cc1oncc1C(=O)Nc1ccc(C(F)(F)F)cc1 | 174% (inactive) and 159% (inactive) and 30% (inactive) | 94.2% and 84.7% and 88.5% | -2% (inactive) | 1 (inactive) | 15.4% (inactive) | 3.9 | – | – | – | – | – |
| CCOC(=O)C(C)(C)Oc1ccc(Cl)cc1 | 56.5% (inactive) and 51.6% (inactive) | 100% and 144% | -5% (inactive) | 1 (inactive) | 0% (inactive) | 1.6 | – | – | – | – | – |
| NC(=O)NO | 113% (inactive) and 59.4% (inactive) | 74.6% and 101% | -3% (inactive) | 1 (inactive) | -0.1% (inactive) | 4 | – | – | – | – | – |
| Cc1nc2sccn2c(=O)c1CCN1CCC(=C(c2ccc(F)cc2)c2ccc(F)cc2)CC1 | 16.8% (inactive) | 91.8% | 0% (inactive) | 0.9 (inactive) | 13.4% (inactive) | 4.3 | – | – | – | – | – |
| CCOC(=O)c1ncn2c1CN(C)C(=O)c1cc(F)ccc1-2 | 6.63% (inactive) and 66.3% (inactive) | 73.1% and 107% | -4% (inactive) | 1 (inactive) | 0.8% (inactive) | -0.7 | 1.05 (inactive) | 1.98% (inactive) | -0.1% (inactive) | 0.99 (inactive) | -0.197 (inactive) |
| COC(=O)[C@H]1[C@H]2C[C@@H]3c4[nH]c5cc(OC)ccc5c4CCN3C[C@H]2C[C@@H](OC(=O)c2cc(OC)c(OC)c(OC)c2)[C@@H]1OC | 23.5% (inactive) and 21.7% (inactive) and 13.3% (active) | 102% and 74.9% and 89.3% | -4% (inactive) | 1 (inactive) | 1.8% (inactive) | 2.2 | – | – | – | – | – |
| COc1ccccc1N1CCN(CC(O)COc2cccc3ccccc23)CC1 (stereo unspecified) | 54.9% (inactive) and 58.6% (inactive) and 42.9% (inactive) | 66.8% and 61.4% and 114% | -2% (inactive) | 1 (inactive) | 1.5% (inactive) | 1.7 | 0.97 (inactive) | 5.15% (inactive) | 5.29% (inactive) | 0.89 (inactive) | 1.13 (inactive) |
| CC(CN(C)C)CN1c2ccccc2CCc2ccccc21 (stereo unspecified) | 54.2% (inactive) and 101% (inactive) and 48.3% (inactive) | 103% and 83.8% and 93.4% | -4% (inactive) | 1 (inactive) | -1.5% (inactive) | -0.7 | – | – | – | – | – |
| CCN1CCC[C@H]1CNC(=O)c1cc(S(N)(=O)=O)ccc1OC | 118% (inactive) and 67.6% (inactive) | 78.9% and 220% | -1% (inactive) | 1 (inactive) | -1.5% (inactive) | 0.2 | 1.03 (inactive) | 0.4% (inactive) | 6.06% (inactive) | 0.97 (inactive) | -0.132 (inactive) |
| CO[C@@]1(NC(=O)CSCC#N)C(=O)N2C(C(=O)O)=C(CSc3nnnn3C)CS[C@@H]21 | 86% (inactive) | 102% | -5% (inactive) | 1 (inactive) | 0.4% (inactive) | 0.7 | – | – | – | – | – |
| C[C@]12C=CC(=O)C=C1CC[C@H]1[C@@H]3C[C@@H](O)[C@](O)(C(=O)CO)[C@@]3(C)C[C@H](O)[C@@]12F | 59.1% (inactive) and 78.5% (inactive) and 29.4% (inactive) | 105% and 93.7% and 75% | -2% (inactive) | 1 (inactive) | -1.1% (inactive) | -0.2 | – | – | – | – | – |
| Cc1cc(N)c2ccccc2[n+]1CCCCCCCCCC[n+]1c(C)cc(N)c2ccccc21 | 4.91% (inactive) and -3.56% (inactive) and 27.5% (inactive) | 97.2% and 73.1% and 69.2% | 2% (inactive) | 0.9 (inactive) | 25% (inactive) | -0.1 | – | – | – | – | – |
| CC(=O)[C@]1(O)Cc2c(O)c3c(c(O)c2[C@@H](O[C@H]2C[C@H](N)[C@H](O)[C@H](C)O2)C1)C(=O)c1ccccc1C3=O | -0.405% (inactive) and 0.045% (active) | 2.19% and 69.5% | -1% (inactive) | 0.8 (active) | 18.6% (active) | 94.8 | 0.31 (active) | 0.4% (inactive) | 14.5% (inactive) | 0.67 (active) | 1.07 (inactive) |
| Oc1ccc(C2CNCCc3c2cc(O)c(O)c3Cl)cc1 (stereo unspecified) | 97.3% (inactive) and 13% (inactive) | 74.7% and 61% | -3% (inactive) | 0.9 (inactive) | 1.1% (inactive) | 7.9 | 0.73 (active) | -1.98% (inactive) | -7.03% (inactive) | 0.87 (inactive) | 0.0254 (inactive) |
| COc1ccc(C2CNC(=O)C2)cc1OC1CCCC1 (stereo unspecified) | 73.2% (inactive) and 98.7% (inactive) and 48.7% (inactive) | 91.9% and 79% and 67.5% | -7% (inactive) | 1 (inactive) | -0.2% (inactive) | -0.4 | 1.03 (inactive) | 2.77% (inactive) | -0.1% (inactive) | 0.98 (inactive) | 0.503 (inactive) |
| OCc1cc(C(O)CNCCCCCCOCCCCc2ccccc2)ccc1O (stereo unspecified) | 94.7% (inactive) and 45.6% (inactive) and 21.7% (inactive) | 96% and 67.2% and 65.5% | 2% (inactive) | 1 (inactive) | 2.7% (inactive) | 0.3 | 0.98 (inactive) | -1.97% (inactive) | -2.76% (inactive) | 1.01 (inactive) | -0.654 (inactive) |
